# Values joined by “and” are separate entries in the source; they are usually repeats but may differ in a detail not shown here. Equal entries are not always repeated. Results filed as inconclusive are left out. Where a call stands in place of a potency, no number is given. Some structures have more than one record in an assay (separate samples or runs), and their calls can disagree. Values without a mark were called inactive. Active and inactive are the calls of the source. The call rests on the fitted dose curve; in most records, active means well fitted curve in the direction sought with a large enough effect; inconclusive means small, poorly fitted or top-dose-only effect, or another doubt; inactive means no such curve, though single readings can be large; an effect the other way counts as inactive or inconclusive.
# Assays:
# CAOV3 = assay: Primary qHTS to identify gynecologic anti-cancer compounds using libraries of approved drugs and bioactive compounds (AID 1345084); settings: Gynecologic cancer cell panel viability, ATPlite luminescence, 48 h; series mostly up to 57.5 µM; further: nearly all actives have a fitted effect of over 55% in size
# In short: (§1)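 Luminescence from the ATPlite ATP-monitoring reagent indicates viable cell number; lower signal means cytotoxicity. Cells received compound 16 h after seeding and were exposed for 48 h across five concentrations.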
# CASKI = assay: as above; settings: Gynecologic cancer cell panel viability, ATPlite luminescence, 48 h; series mostly up to 57.5 µM
# In short: as §1
# Es-2 = assay: as above; settings: Gynecologic cancer cell panel viability, ATPlite luminescence, 48 h; series mostly up to 57.5 µM
# In short: as §1
# HeLa = assay: as above; settings: Gynecologic cancer cell panel viability, ATPlite luminescence, 48 h; series mostly up to 57.5 µM
# In short: as §1
# Hek293T = assay: as above; settings: Gynecologic cancer cell panel viability, ATPlite luminescence, 48 h, control line for the selectivity index; series mostly up to 57.5 µM
# In short: as §1
# JEG-3 = assay: as above; settings: Gynecologic cancer cell panel viability, ATPlite luminescence, 48 h; series mostly up to 57.5 µM
# In short: as §1
# OV90 = assay: as above; settings: Gynecologic cancer cell panel viability, ATPlite luminescence, 48 h; series mostly up to 57.5 µM
# In short: as §1
# PA-1 = assay: as above; settings: Gynecologic cancer cell panel viability, ATPlite luminescence, 48 h; series mostly up to 57.5 µM
# In short: as §1
# SKOV3 = assay: as above; settings: Gynecologic cancer cell panel viability, ATPlite luminescence, 48 h; series mostly up to 57.5 µM
# In short: as §1
# Tov-21-G = assay: as above; settings: Gynecologic cancer cell panel viability, ATPlite luminescence, 48 h; series mostly up to 57.5 µM
# In short: as §1
# Tov112D = assay: as above; settings: Gynecologic cancer cell panel viability, ATPlite luminescence, 48 h; series mostly up to 57.5 µM
# In short: as §1
# [1] = Drug repurposing screens with cells derived from glioblastoma tumor samples (AID 1345199); settings: GBM patient neurospheres viability, ATP luminescence, 48 h; further: nearly all actives have a fitted effect of over 40% in size; further: potency means the concentration at half of the fitted maximal effect
# In short: (§2)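 Primary testing used CD133+ neurospheres from four GBM patients, seven concentrations, 48 h exposure and ATP-based viability; confirmation added three slower-growing patient lines.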
# astro = assay: as above; settings: viability, ATP luminescence, 48 h; series mostly up to 45.9 µM
# In short: as §2
# [2] = at 45.9 µM (top of the series), tumour line B
# [3] = at 45.9 µM (top of the series), tumour line D
# [4] = at 46.1 µM (top of the series), tumour line C
# [5] = at 46 µM (top of the series), tumour line A
# [6] = at 20 µM (top of the series), tumour line C
# [7] = at 21.2 µM (top of the series), tumour line B
# [8] = at 21.2 µM (top of the series), tumour line D
smiles,measurement,setting,value
Cc1cc(O)c(C(C)C)cc1Cl,Potency,CAOV3,inactive
same,Potency,CASKI,inactive
same,Potency,Es-2,inactive
same,Potency,HeLa,inactive
same,Potency,Hek293T,inactive
same,Potency,JEG-3,inactive
same,Potency,OV90,inactive
same,Potency,PA-1,inactive
same,Potency,SKOV3,inactive
same,Potency,Tov-21-G,inactive
same,Potency,Tov112D,inactive
same,"activity, negative = cell killing",[1]; [2],-5.69%
same,"activity, negative = cell killing",[1]; [3],-7.04%
same,"activity, negative = cell killing",[1]; [4],8.96%
CC(=O)N/N=C/c1ccc([N+](=O)[O-])o1,Potency,CAOV3,inactive
same,Potency,CASKI,inactive
same,Potency,Es-2,inactive
same,Potency,HeLa,inactive
same,Potency,Hek293T,inactive
same,Potency,JEG-3,inactive
same,Potency,OV90,inactive
same,Potency,PA-1,inactive
same,Potency,SKOV3,inactive
same,Potency,Tov-21-G,inactive
same,Potency,Tov112D,inactive
O=C(Nc1ccc(Cl)c(Cl)c1)C1CC1,Potency,CAOV3,inactive
same,Potency,CASKI,inactive
same,Potency,Es-2,inactive
same,Potency,HeLa,inactive
same,Potency,Hek293T,inactive
same,Potency,JEG-3,inactive
same,Potency,OV90,inactive
same,Potency,PA-1,inactive
same,Potency,SKOV3,inactive
same,Potency,Tov-21-G,inactive
same,Potency,Tov112D,inactive
same,"activity, negative = cell killing",[1]; [2],-26.9%
same,Potency,[1]; tumour line A,28.2 µM (active)
same,Potency,[1]; tumour line C,23.1 µM (active)
same,Potency,[1]; tumour line D,20 µM (active)
Oc1ccc(Cl)c2cccnc12,Potency,CAOV3,inactive
same,Potency,CASKI,inactive
same,Potency,Es-2,inactive
same,Potency,HeLa,inactive
same,Potency,Hek293T,inactive
same,Potency,JEG-3,inactive
same,Potency,OV90,inactive
same,Potency,PA-1,inactive
same,Potency,SKOV3,inactive
same,Potency,Tov-21-G,inactive
same,Potency,Tov112D,inactive
same,"activity, negative = cell killing",[1]; [4],-0.921%
C/C=C/c1ccc(OC)cc1,Potency,CAOV3,inactive
same,Potency,CASKI,inactive
same,Potency,Es-2,inactive
same,Potency,HeLa,inactive
same,Potency,Hek293T,inactive
same,Potency,JEG-3,inactive
same,Potency,OV90,inactive
same,Potency,PA-1,inactive
same,Potency,SKOV3,inactive
same,Potency,Tov-21-G,inactive
same,Potency,Tov112D,inactive
same,"activity, negative = cell killing",[1]; [2],-1.8%
same,"activity, negative = cell killing",[1]; [3],3.04%
same,"activity, negative = cell killing",[1]; [5],-17.3%
same,"activity, negative = cell killing",[1]; [4],0.347%
OC[C@H]1O[C@H](O[C@]2(CCl)O[C@H](CCl)[C@@H](O)[C@@H]2O)[C@H](O)[C@@H](O)[C@H]1Cl,Potency,CAOV3,inactive
same,Potency,CASKI,inactive
same,Potency,Es-2,inactive
same,Potency,HeLa,inactive
same,Potency,Hek293T,inactive
same,Potency,JEG-3,inactive
same,Potency,OV90,inactive
same,Potency,PA-1,inactive
same,Potency,SKOV3,inactive
same,Potency,Tov-21-G,inactive
same,Potency,Tov112D,inactive
CC(=O)CC(c1ccc([N+](=O)[O-])cc1)c1c(O)c2ccccc2oc1=O (stereo unspecified),Potency,CAOV3,inactive
same,Potency,CASKI,inactive
same,Potency,Es-2,inactive
same,Potency,HeLa,inactive
same,Potency,Hek293T,inactive
same,Potency,JEG-3,inactive
same,Potency,OV90,inactive
same,Potency,PA-1,inactive
same,Potency,SKOV3,inactive
same,Potency,Tov-21-G,inactive
same,Potency,Tov112D,inactive
same,"activity, negative = cell killing",[1]; [6],0.914%
same,"activity, negative = cell killing",[1]; [7],-11%
same,"activity, negative = cell killing",[1]; [8],-16.8%
CNC(=O)CN(CCN(CCN(CC(=O)[O-])CC(=O)NC)CC(=O)[O-])CC(=O)[O-].O.[Gd+3],Potency,CAOV3,inactive
same,Potency,CASKI,inactive
same,Potency,Es-2,inactive
same,Potency,HeLa,inactive
same,Potency,Hek293T,inactive
same,Potency,JEG-3,inactive
same,Potency,OV90,inactive
same,Potency,PA-1,inactive
same,Potency,SKOV3,inactive
same,Potency,Tov-21-G,inactive
same,Potency,Tov112D,inactive
same,"activity, negative = cell killing",[1]; [2],8.28% and -4.12%
same,"activity, negative = cell killing",[1]; [3],7.83% and 10.5%
same,"activity, negative = cell killing",[1]; [5],-5.02%
same,"activity, negative = cell killing",[1]; [4],-11.8% and -0.805%
same,Potency,[1]; tumour line A,35.5 µM (active)
same,Potency,astro,inactive
COc1cc(C(=S)N2CCOCC2)cc(OC)c1OC,Potency,CAOV3,inactive
same,Potency,CASKI,inactive
same,Potency,Es-2,inactive
same,Potency,HeLa,inactive
same,Potency,Hek293T,inactive
same,Potency,JEG-3,inactive
same,Potency,OV90,inactive
same,Potency,PA-1,inactive
same,Potency,SKOV3,inactive
same,Potency,Tov-21-G,inactive
same,Potency,Tov112D,inactive
same,"activity, negative = cell killing",[1]; [2],-7.77%
same,"activity, negative = cell killing",[1]; [3],-20%
same,"activity, negative = cell killing",[1]; [5],-25.7%
same,"activity, negative = cell killing",[1]; [4],-20.5%
CC(=O)OCC(=O)[C@@]1(O)[C@H](C)C[C@H]2[C@@H]3CCC4=CC(=O)C=C[C@]4(C)[C@@]3(F)[C@@H](O)C[C@@]21C,Potency,CAOV3,inactive
same,Potency,CASKI,inactive
same,Potency,Es-2,inactive
same,Potency,HeLa,inactive
same,Potency,Hek293T,inactive
same,Potency,JEG-3,inactive
same,Potency,OV90,inactive
same,Potency,PA-1,inactive
same,Potency,SKOV3,inactive
same,Potency,Tov-21-G,inactive
same,Potency,Tov112D,inactive
same,"activity, negative = cell killing",[1]; [6],-1.02%
same,"activity, negative = cell killing",[1]; [7],-13.3%
same,"activity, negative = cell killing",[1]; [8],-10.9%
same,"activity, negative = cell killing",[1]; [2],1.42%
same,"activity, negative = cell killing",[1]; [3],-14.4%
same,"activity, negative = cell killing",[1]; [4],-7.18%
same,Potency,astro,inactive
NC(=O)C(=O)N/N=C/c1ccc([N+](=O)[O-])o1,Potency,CAOV3,inactive
same,Potency,CASKI,inactive
same,Potency,Es-2,inactive
same,Potency,HeLa,inactive
same,Potency,Hek293T,inactive
same,Potency,JEG-3,inactive
same,Potency,OV90,inactive
same,Potency,PA-1,inactive
same,Potency,SKOV3,inactive
same,Potency,Tov-21-G,inactive
same,Potency,Tov112D,inactive
same,"activity, negative = cell killing",[1]; [4],10.3%
same,Potency,[1]; tumour line A,35.5 µM (active)
CCCCS(=O)(=O)N[C@@H](Cc1ccc(OCCCCC2CCNCC2)cc1)C(=O)O,Potency,CAOV3,inactive
same,Potency,CASKI,inactive
same,Potency,Es-2,inactive
same,Potency,HeLa,inactive
same,Potency,Hek293T,inactive
same,Potency,JEG-3,inactive
same,Potency,OV90,inactive
same,Potency,PA-1,inactive
same,Potency,SKOV3,inactive
same,Potency,Tov-21-G,inactive
same,Potency,Tov112D,inactive
same,"activity, negative = cell killing",[1]; [2],-17.7%
same,"activity, negative = cell killing",[1]; [3],-22%
same,"activity, negative = cell killing",[1]; [4],-12.3%
same,Potency,[1]; tumour line A,11.2 µM (active)
NC[C@H]1O[C@H](O[C@H]2[C@H](O)[C@@H](O[C@H]3O[C@H](CO)[C@@H](O)[C@H](N)[C@H]3O)[C@H](N)C[C@@H]2N)[C@H](N)[C@@H](O)[C@@H]1O,Potency,CAOV3,inactive
same,Potency,CASKI,inactive
same,Potency,Es-2,inactive
same,Potency,HeLa,inactive
same,Potency,Hek293T,inactive
same,Potency,JEG-3,inactive
same,Potency,OV90,inactive
same,Potency,PA-1,inactive
same,Potency,SKOV3,inactive
same,Potency,Tov-21-G,inactive
same,Potency,Tov112D,inactive
same,"activity, negative = cell killing",[1]; [2],-3.08% and -15.5%
same,"activity, negative = cell killing",[1]; [3],-22.4% and -15.3%
same,"activity, negative = cell killing",[1]; [5],-11.7%
same,"activity, negative = cell killing",[1]; [4],-0.491% and -12.3%
same,Potency,astro,inactive

# From PubChem BioAssay (NCATS)
